# Screening results as filed in PubChem.
# An excerpt weighted towards active compounds, which were near 6.5% of everything screened.
# Spn DPM-DC inh = S. pneumoniae DPM-DC inhibition. purified DPM-DC, PK/LDH coupled NADH fluorescence. calls only at 10 µM. 0.49% of 65,000 active;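 active = the 320 compounds with the highest percent inhibition in the single-dose primary screen, excluding strongly autofluorescent ones, cut at about 32% in these data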;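 note: kinetic rate of NADH fluorescence loss reporting ADP formed by the decarboxylase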
# NADH enzymes = inhibition of NAD/NADH coupling enzymes, library profiling; AID 774; 0.02% of 65,000 active; coupled PK/LDH NADH assays, four targets; IC50, µM (doses to about 10 µM), without a hit: at the top dose inhibition;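 active = single-dose screening hits from any of four coupled enzyme assays that gave an IC50 when retested across doses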;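 note: the DPM-DC format reads NADH fluorescence rather than 340 nm absorbance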
# Spn PMK inh = S. pneumoniae PMK inhibition. purified PMK, PK/LDH-coupled NADH absorbance 340 nm. inhibition, % at 10 µM. 0.49% of 65,000 active. AID 539;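 active = top-ranked compounds by inhibition in the single 10 µM screen, taking a fixed number of the strongest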;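 note: 0% = full reaction with DMSO carrier and 100% = background rate without enzyme reaction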
# Abs 340nm = absorbance at 340 nm | compound absorbance at 340 nm, fold over control | fold change at 10 µM | 65,000 tested, under 10 active;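 active = at 10 µM dose, initial 340 nm absorbance at least 2 fold that of control wells; inactive = change under 2 fold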;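 note: initial absorbance extrapolated from kinetic A340 decline of NADH oxidation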
# MK inhibit = S. pneumoniae mevalonate kinase inhibition. inhibition, % at 10 µM. AID 555. purified MK, PK/LDH-coupled NADH absorbance 340 nm. 0.48% of 65,000 active;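 active = ranked among the strongest by inhibition in the single 10 µM screen, a fixed top-ranked set picked for dose follow-up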
# Fluor 339 460 = intrinsic fluorescence of library compounds, ex339/em460 – biochemical, MLSMR library, data from DPM-DC assay, artefact control, profiling panel; 5.5% of 65,000 active; compound autofluorescence, ex339/em460 nm, NADH buffer; stronger effect = higher value; 1 = no-compound wells, NADH background; fluorescence fold increase at 10 µM;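 active = at 10 µM, mean starting fluorescence two-fold or more over control wells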;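 note: signal is the first read of a kinetic run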
# * marks the source's active call; other numbers are inactive results; i = inactive; . = not tested or not shown; + = active, no number.
SMILES,Spn DPM-DC inh,NADH enzymes,Spn PMK inh,Abs 340nm,MK inhibit,Fluor 339 460
C=CCNC(=O)c1c(N)n(-c2cccc(S(N)(=O)=O)c2)c2nc3ccccc3nc12,.,4%,8,1.1,0,2.1*
N#Cc1nc(-c2ccco2)oc1N1CCCC1,.,14%,13,1.1,14,3.9*
COc1ccccc1NC(=O)CCSc1nnnn1C,i,3%,1,1,9,1.1
Cc1cccc2c(=O)oc(-c3ccc4c(c3)C(=O)N(CC3CCCO3)C4=O)nc12 (stereo not drawn),i,5%,8,1,9,1.6
O=C1CC(c2ccc(F)cc2)Cc2nc(N3CCc4ccccc43)ncc21 (stereo not drawn),.,13%,19,1.1,7,3.8*
CC1CCCC(C)N1C(=O)COC(=O)c1ccc2c(c1)OCO2 (stereo not drawn),i,4%,9,0.97,3,1.1
COc1ccc(N2C(=O)c3ccccc3NC23CCCCC3)cc1,.,4%,6,1.1,2,2.2*
O=C(c1noc2c1CCCCC2)N1CCOCC1,i,11%,15,0.96,7,0.91
CCc1cc2c(=O)c(-c3cscn3)coc2c(CN(C)C)c1O,.,4%,1,1.1,6,2.3*
CCN(CC)S(=O)(=O)c1ccc(Nc2nc3ccccc3n3nnnc23)cc1,i,7%,7,1.1,0,3.6*
N#Cc1nc(-c2ccco2)oc1NCCCn1ccnc1,.,16%,16,1.1,16,4*
CCOCCCNC(=O)Cn1nc(-c2ccccc2)ccc1=O,i,1%,0,1,1,1.1
COc1ccc(NC(=O)c2cnc3sccn3c2=O)cc1,i,7%,15,1.2,4,0.95
c1ccn2c(SCc3ccc4c(c3)OCO4)nnc2c1,i,21%,12,1,48*,0.96
O=c1c2cc(N3CCOCC3)ccc2[nH]c(=S)n1CCCN1CCCCC1,i,5%,16,1,0,2.1*
Cc1nc2c(C(=O)O)cnn2c(C)c1Cc1ccccc1F,i,13%,19,1,1,1.6
Cc1ccc(-c2oc3ccccc3c(=O)c2O)cc1,i,3%,8,1,7,1.4
COc1ccc(CCn2c(N)c(C#N)c3nc4ccccc4nc32)cc1OC,i,6%,0,1,8,1.6
O=C(Nc1ccccc1Cl)c1ccc2c(c1)N(Cc1ccc(F)cc1)C(=O)CS2=O (stereo not drawn),i,4%,9,1,4,1
CCC1CCCCN1CCCNC(=O)Cn1nc(-c2ccc(C)cc2)ccc1=O (stereo not drawn),i,7%,17,0.99,4,1.4
Cc1cc(N2CCC(C(=O)NC3CCCCC3)CC2)nc(-c2ccccc2)n1,i,3%,6,1,3,1.1
N#Cc1nc(-c2ccco2)oc1NCc1cccnc1,i,19%,20,1,16,2.1*
Cc1cc(NC(=O)c2cc(-c3ccc4c(c3)OCO4)on2)n(-c2ccccc2)n1,i,5%,16,1,0,1.7
CCc1c(C)sc(NC(=O)c2cccs2)c1C(=O)OC(C)C,.,12%,13,1.1,10,2.1*
CC(=O)Nc1ccc(S(=O)(=O)N2CCN(c3cc(C)nc4ccccc34)CC2)cc1,i,3%,18,1,5,1
SMILES,Spn DPM-DC inh,NADH enzymes,Spn PMK inh,Abs 340nm,MK inhibit,Fluor 339 460
Nc1nc2ccccc2n1CCN1CCCC1,i,2%,2,1,1,1.1
O=C(N1CCN(Cc2ccccc2)CC1)C12CC3CC(CC(C3)C1)C2,i,5%,20,1,0,0.99
COc1ccc(C(=O)Nc2nc(-c3cccs3)cs2)cc1,i,5%,14,1,0,1.2
c1ccc2[nH]c(SCc3ccc(-c4nnco4)cc3)nc2c1,i,5%,14,1,2,1.1
CCOC(=O)c1c(NC(=O)c2nn(CC)cc2Br)sc2c1CCCCC2,.,0%,0,1.1,0,3.6*
Nc1nc(CN2CCN(c3ccc(F)cc3)CC2)nc(N2CCCc3ccccc32)n1,i,2%,6,1.1,0,1.2
COc1cc2nc(N(C)C)nc(N)c2cc1OC,.,11%,11,1.1,10,5*
